KCNQ2 enhance = potentiators of rat KCNQ2 potassium channel | CHO-K1 KCNQ2, FluxOR thallium flux fluorescence; active compounds read high | 310,000 tested, 0.54% active | O88943 | B-score at 10 µM | AID 2239;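 active = fluorescence ratio B-score at least 3 SD of library B-scores, with initial fluorescence B-score within 3 of them, cut at about 5.3 in these data; same plate scores as AID 2156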;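 also: B-score of peak minus minimum over baseline fluorescence ratio after K+ and Tl+ stimulus; positive B-score means potentiation of KCNQ2 with more thallium influx and brighter signal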
Target sequence (O88943 whole entry, looked up): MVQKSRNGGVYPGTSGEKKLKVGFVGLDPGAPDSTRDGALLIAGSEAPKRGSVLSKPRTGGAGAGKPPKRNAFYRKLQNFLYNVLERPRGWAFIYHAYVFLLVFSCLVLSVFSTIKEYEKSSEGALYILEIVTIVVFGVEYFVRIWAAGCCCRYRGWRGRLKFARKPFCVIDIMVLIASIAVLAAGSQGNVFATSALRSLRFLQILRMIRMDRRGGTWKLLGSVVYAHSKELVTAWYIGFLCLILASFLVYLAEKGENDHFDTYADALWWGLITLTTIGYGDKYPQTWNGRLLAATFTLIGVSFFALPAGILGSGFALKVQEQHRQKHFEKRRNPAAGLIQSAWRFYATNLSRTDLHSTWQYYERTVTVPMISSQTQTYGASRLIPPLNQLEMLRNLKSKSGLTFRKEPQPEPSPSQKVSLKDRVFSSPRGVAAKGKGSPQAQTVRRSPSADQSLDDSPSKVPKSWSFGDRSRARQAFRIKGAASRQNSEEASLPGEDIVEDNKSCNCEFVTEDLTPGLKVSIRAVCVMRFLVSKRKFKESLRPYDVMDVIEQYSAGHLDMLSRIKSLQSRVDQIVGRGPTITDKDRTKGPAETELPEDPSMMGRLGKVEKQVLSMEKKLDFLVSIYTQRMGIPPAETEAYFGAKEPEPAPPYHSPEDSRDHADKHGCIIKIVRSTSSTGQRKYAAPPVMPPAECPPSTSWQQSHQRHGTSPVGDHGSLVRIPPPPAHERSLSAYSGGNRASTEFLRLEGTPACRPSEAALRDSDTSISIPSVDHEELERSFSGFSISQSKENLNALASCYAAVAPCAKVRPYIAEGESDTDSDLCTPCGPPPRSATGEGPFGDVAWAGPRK
KCNQ2 inh = inhibitors of rat KCNQ2 potassium channel; 310,000 tested, 1.1% active; AID 2156; O88943; CHO-K1 KCNQ2, FluxOR thallium flux, 20 min; active compounds read low; B-score at 10 µM;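 active = fluorescence ratio B-score at most minus 3 library SDs, with starting brightness B-score within 2 library SDs, cut at about -5.5 in these data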
Hits are given with their value. The list is not random: actives were taken first. Their share in the collection is about 1.6%.

For COc1ccccc1NC(=O)Cc1ccc(-c2ccccc2)cc1 the results were KCNQ2 inh inactive.
Screening CC(C)Cc1nc(N2CCN(C(=O)c3ccco3)CC2)c(C#N)c2c1CCC2 returned KCNQ2 inh inactive.
For CCOC(=O)N1CCN(C(=O)c2cn(CC(C)C)c(=O)c3c2c2ccccc2n3C)CC1 the results were KCNQ2 inh inactive.
`COc1ccc(-n2c3c(c(=O)[nH]c2=O)C(NC(=O)c2ccncc2)(C(F)(F)F)C(=O)N3)cc1` (centres undefined) gave KCNQ2 enhance inactive and KCNQ2 inh inactive.
For COc1ccccc1C(=O)Nc1nnc(-c2ccc(F)cc2)s1 the results were KCNQ2 inh inactive.
Cc1ccc(-c2nnc(-c3ccccc3)c(-c3ccccc3)n2)cc1 was read as KCNQ2 inh inactive.
Screening Cc1ccc(C)n1-c1ccccc1N1CCCCC1 returned KCNQ2 inh inactive.
Screening O=C(Cc1ccc(Cl)cc1)Nc1ccccc1Sc1ccccc1 returned KCNQ2 enhance 7.8 and KCNQ2 inh inactive.
For O=C(NCCc1ccc(F)cc1)c1ccc(NS(=O)(=O)c2ccc3[nH]c(=O)[nH]c3c2)cc1 the results were KCNQ2 inh inactive.
Screening Cc1cccc(NC(=O)c2csnn2)n1 returned KCNQ2 enhance inactive and KCNQ2 inh inactive.
Screening COc1cccc(-n2nc(C(C)=O)c(C#N)c2-c2ccco2)c1 returned KCNQ2 enhance inactive and KCNQ2 inh inactive.
O=S(=O)(NC1c2cccc3cccc(c23)C1Sc1ncccn1)c1ccccc1 (centres undefined) was read as KCNQ2 enhance inactive and KCNQ2 inh -6.4.
For O=C(CN1CCN(c2ccccn2)CC1)Nc1cccc(Cl)c1Cl the results were KCNQ2 enhance inactive and KCNQ2 inh -7.2.
For Cc1ccc(S(=O)(=O)Nc2nc3ccccc3nc2Nc2cccc(S(=O)(=O)N3CCCC3)c2)cc1 the results were KCNQ2 inh inactive.
CN(C)c1ccc(NC(=O)c2ccc(N3CCOCC3)nc2)cc1 was read as KCNQ2 enhance inactive and KCNQ2 inh inactive.
Screening O=C(CCC(=O)c1cccs1)NCc1cccc(Cl)c1 returned KCNQ2 enhance inactive and KCNQ2 inh -6.3.
For CCOC(=O)CNC(=O)Cn1cnc2c(oc3ccccc32)c1=O the results were KCNQ2 enhance inactive and KCNQ2 inh inactive.
`O=C1CC(c2ccc(Br)cc2)NC(c2ccc(Br)cc2)C1c1ccccc1` (centres undefined) gave KCNQ2 enhance inactive and KCNQ2 inh -5.74.
`COc1cccc(NC(=O)C(=O)N/N=C(\C)CC(=O)Nc2ccc(NC(C)=O)cc2)c1` gave KCNQ2 enhance inactive and KCNQ2 inh inactive.
CCN(C(=O)CSc1nc2nc(C)cc(C)n2n1)C1CCS(=O)(=O)C1 (centres undefined) was read as KCNQ2 inh inactive.
`CCCc1nnc(NC(=O)CCC(=O)N2CCN(Cc3ccc(Cl)cc3)CC2)s1` gave KCNQ2 enhance inactive and KCNQ2 inh inactive.
For Cc1ccc2nccc(C(=O)N3CCCC(N4CCN(c5ccc(F)cc5)CC4)C3)c2c1 (centres undefined) the results were KCNQ2 enhance inactive and KCNQ2 inh -6.5.
`COc1ccccc1CNC(=O)CCC(=O)N1CC(C)Sc2ccccc21` (centres undefined) gave KCNQ2 enhance inactive and KCNQ2 inh -6.26.
COc1cccc(CN(C)C(=O)CCN(c2ccccc2)S(=O)(=O)c2ccc(C)cc2)c1OC was read as KCNQ2 inh inactive.
For O=C(COc1ccc2c3c(c(=O)oc2c1)CCC3)Nc1ccc(CN2CCOCC2)cc1 the results were KCNQ2 enhance inactive and KCNQ2 inh inactive.
`COC(=O)CNC(c1ccccc1)c1cc(C)ccc1NS(=O)(=O)c1ccc(C)cc1` (centres undefined) gave KCNQ2 inh inactive.
`Cc1cc(C)cc(CC2CC(=O)N(c3ccc([N+](=O)[O-])cc3)C2=O)c1` (centres undefined) gave KCNQ2 inh inactive.
Screening Cc1cccc(NC(=O)CCCCCN2C(=O)[C@@H]3Cc4ccccc4CN3C2=O)c1 returned KCNQ2 inh inactive.
For C=CCN(c1ccccc1C(=O)NCC(=O)O)S(=O)(=O)c1ccccc1C the results were KCNQ2 inh inactive.
`Cn1cccc1C(=O)NNC(=O)COc1ccccc1F` gave KCNQ2 inh inactive.
COC(=O)C(Nc1ccccc1Cl)(c1cc(C)c(O)c(C)c1)C(F)(F)F (centres undefined) was read as KCNQ2 enhance inactive and KCNQ2 inh -8.
Screening COCc1ccc(CN2CCCC(C(=O)Nc3ccccc3-c3ccc(OC)cc3)C2)o1 (centres undefined) returned KCNQ2 enhance inactive and KCNQ2 inh inactive.
CC1CCC(C(C)C)C(OC(=O)Cn2c(-c3ccc(Br)cc3)[n+](C)c3ccccc32)C1 (centres undefined) was read as KCNQ2 enhance inactive and KCNQ2 inh -5.6.
Screening O=C(Nc1ccccc1N1CCOCC1)C1(c2ccc(Cl)cc2)CCC1 returned KCNQ2 enhance inactive and KCNQ2 inh -6.49.
Cc1ccc(C(=O)Nc2cc(Cl)ccc2Oc2ccccc2)cc1[N+](=O)[O-] was read as KCNQ2 enhance inactive and KCNQ2 inh -6.1.
For CCOC(=O)N1CCN(CC(=O)Nc2nc3ccc(OC)cc3s2)CC1 the results were KCNQ2 inh inactive.
`CCCc1nc(SCC(=O)N2CCC(Cc3ccccc3)CC2)c2c(=O)n(C)c(=O)n(C)c2n1` gave KCNQ2 enhance 23 and KCNQ2 inh inactive.
For O=C(CN1CCN(c2ccccn2)CC1)Nc1ccccc1Br the results were KCNQ2 inh inactive.
Screening Cc1csc2c(N3CCN(C(=S)Nc4ccc(F)cc4F)CC3)ncnc12 returned KCNQ2 enhance inactive and KCNQ2 inh inactive.
COCCN=C1N[C@@H](c2ccccc2)C(C(=O)OC)=C(C)N1Cc1ccccc1 was read as KCNQ2 inh inactive.
`O=C(O)c1ccc(CN2C(=O)c3cccc4c([N+](=O)[O-])ccc(c34)C2=O)cc1` gave KCNQ2 enhance inactive and KCNQ2 inh -8.6.
CCC1CCCCN1C(=O)C1CC(c2cc(Cl)c(OC)cc2OC)=NO1 (centres undefined) was read as KCNQ2 enhance inactive and KCNQ2 inh -6.2.
Screening CCOC(=O)C1CCN(c2c(C(=O)c3ccccc3)cnc3ccc(CC)cc23)CC1 returned KCNQ2 enhance inactive and KCNQ2 inh -7.2.
Screening CCN(CC)Cc1c(C(=O)N/N=C/c2c(Cl)cccc2Cl)nnn1-c1nonc1N returned KCNQ2 inh inactive.
Screening Cc1c(C(=O)C(=O)N2CC=C(c3ccccc3)CC2)c2ccccc2n1C returned KCNQ2 inh inactive.
For CCc1ccc(N/C(SCc2ccccc2C)=C(/C#N)C(=O)NCc2ccco2)cc1 the results were KCNQ2 enhance inactive and KCNQ2 inh -6.1.
CC1CCCC/C1=N/Nc1ccc([N+](=O)[O-])cc1[N+](=O)[O-] (centres undefined) was read as KCNQ2 enhance inactive and KCNQ2 inh inactive.
Screening CCc1nc(SCC(=O)N2CCOCC2)c2c(=O)n(C)c(=O)n(C)c2n1 returned KCNQ2 enhance inactive and KCNQ2 inh inactive.
Screening CC(=O)Oc1ccc(OC(C)=O)c2c1CC(C)=C(C)C2 returned KCNQ2 inh inactive.
For Cc1ccc(C(=O)C(OC(=O)CN2C(=O)c3ccccc3C2=O)c2ccccc2)cc1 (centres undefined) the results were KCNQ2 enhance inactive and KCNQ2 inh inactive.
Screening CC(C)c1ccc(NC(=S)NC2CCCCCC2)cc1 returned KCNQ2 inh inactive.
